In the supplement of paper PMC9177965:
Values joined by “and” are separate entries in the source; they are usually repeats but may differ in a detail not shown here. Equal values may be shown once.

How the values were obtained:
[1] = tested on: HT29 RNF43 G659fs (RNF43 659mut, CRISPR-edited); assay: cell viability activity relative to DMSO (negative = inhibition); higher = more viable cells (less growth inhibition); conditions: 5 µM; 96 h
Procedure: (§1)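 Broad Repurposing Library primary screen at a single dose of 5 uM. HT29 sg-Ctrl and HT29 RNF43 G659fs CRISPR-edited isogenic cells were seeded at 2500 cells/well in 384-well plates in duplicate and treated for 96 h. Viability was read by CellTiter-Glo and reported as % activity relative to DMSO, with MG132 as the positive control (negative = growth inhibition).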

[2] = tested on: HT29 sg-Ctrl (RNF43 wildtype); assay: as above; conditions: 5 µM; 96 h
Procedure: as §1

SMILES	cell viability activity [1]	cell viability activity [2]
CCc1c(O)cc(O)c(C(=O)c2ccc(OCCN3CCOCC3)c(OC)c2)c1CC(=O)N(CCOC)CCOC	-93%	-90%
Cc1nc2ccccc2n1Cc1ccc(Cl)cc1	-60.5%	-39.4%
CC1(C)CC(Oc2ccc(-c3ccc(-c4cn[nH]c4)cc3O)nn2)CC(C)(C)N1	-77%	-89.2%
CN1C/C=C/CCOc2cccc(c2)-c2ccnc(n2)Nc2cccc(c2)C1	-92.8%	-89.6%
C=C1C(=O)CC2CC3OC3(C)CCC3OC3(C)C[C@H](OC(C)=O)C1C2(C)C (stereo partly drawn)	-28.6%	-25.5%
Cc1cc(Nc2nc(N[C@@H](C)c3ncc(F)cn3)ncc2Cl)[nH]n1	-32.8%	-31.6%
Cc1ccc(C(=O)Nc2ccc(Oc3cc4cnn(C)c4cc3-c3cn[nH]c3)c(F)c2)c(=O)n1-c1ccc(F)cc1	-41.5%	-29%
COc1ccc(-c2cc3nccn3c(Nc3ncccc3C(N)=O)n2)cc1OC	-27.9%	-32.6%
Nc1nc(Cl)nc2c1ncn2[C@@H]1O[C@H](CO)[C@@H](O)[C@@H]1F	-30.3%	-63.4%
CCN1CCN(Cc2ccc(Nc3ncc(F)c(-c4cc(F)c5nc(C)n(C(C)C)c5c4)n3)nc2)CC1	-49.8%	-44.9%
Nc1ncccc1-c1nc2ccc(-c3ccccc3)nc2n1-c1ccc(C2(N)CCC2)cc1	-70.4%	-49.1%
CS(=O)(=O)N1CCN(Cc2cc3nc(-c4cccc5[nH]ncc45)nc(N4CCOCC4)c3s2)CC1	-62.8%	-51.8%
COc1ncc(-c2ccc3nccc(-c4ccnnc4)c3c2)cc1NS(=O)(=O)c1ccc(F)cc1F	-93.8%	-89.3%
CN(c1ncccc1CNc1nc(Nc2ccc3c(c2)CC(=O)N3)ncc1C(F)(F)F)S(C)(=O)=O	-83.7%	-83.1%
CCCCCCCCCCC(CO)CCCCCCCC (stereo not drawn)	-65.4%	-76.7%
CC(=O)[C@]1(O)Cc2c(O)c3c(c(O)c2[C@@H](O[C@H]2C[C@H](N)[C@H](O)[C@H](C)O2)C1)C(=O)c1ccccc1C3=O	-97.8% and -97.3%	-93% and -97.3%
Cc1cccc(Nc2nc(-c3ccncc3)cs2)c1	-85.7%	-55.8%
Clc1ccc(COC(Cn2ccnc2)c2ccc(Cl)cc2Cl)cc1 (stereo not drawn)	-23.9%	-14.6%
O=P(O)(O)C(O)(Cn1ccnc1)P(=O)(O)O	-39.2%	-25.6%
COc1ccc2[nH]c3c(-c4cccc5ccccc45)nccc3c2c1	-69.1%	-60.2%
CN(C)Cc1ccc(S(=O)(=O)n2ccc(/C=C/C(=O)NO)c2)cc1	-72.5%	-64.6%
CNC(=O)c1ccccc1Nc1nc(Nc2ccc(N3CCOCC3)cc2OC)ncc1Cl	-73.1%	-70.3%
CCCC1(CCC)CCC2(CCN(CCCN(CC)CC)C2)CC1	-96.4%	-95.6%
COC[C@H](C)NC1CCC(Nc2cc(-c3cccc(NCC4(C#N)CCOCC4)n3)c(Cl)cn2)CC1 (stereo partly drawn)	-67.4%	-89.4%
Cc1cccc(C)c1NC(=O)CN1CCN(CCCC(c2ccc(F)cc2)c2ccc(F)cc2)CC1	-28.2%	-46%
S=c1[nH]cnc2nc[nH]c12	-51.6%	-49.4%
COC(=O)Nc1nc2ccc(SC(C)C)cc2[nH]1	-43.7%	-5.83%

SMILES	cell viability activity [1]	cell viability activity [2]
CO[C@@H](C(=O)N1Cc2[nH]nc(NC(=O)c3ccc(N4CCN(C)CC4)cc3)c2C1)c1ccccc1	-62%	-55.5%
Cc1nc(N)sc1-c1ccnc(Nc2ccc(N3CCOCC3)cc2)n1	-59.7%	-59.8%
CN(C)C(=S)SC(=S)N(C)C	-30.9%	-29.9%
CC(C)c1ccc(C(=O)N=C(N)N)cc1S(C)(=O)=O	-25.7%	-5.71%
COc1ccc(-c2nc(N3CCOCC3)c3sc(CN(C)c4ncc(C(=O)NO)cn4)cc3n2)cn1	-94.5%	-93.5%
O=C(c1ccc(-c2ccc(Cl)cc2)o1)N(Cc1ccccn1)c1ccc(N2CCNCC2)cc1	-45.7%	-21.3%
CCCCCCCCCc1ccc(OCCOCCOCCOCCOCCOCCOCCOCCOCCO)cc1	-55.9%	-22.3%
CC[C@@H]1C(=O)N(C)c2cnc(Nc3ccc(C(=O)NC4CCN(C)CC4)cc3OC)nc2N1C1CCCC1	-83.2%	-90.4%
C[C@@H](NCCCc1cccc(C(F)(F)F)c1)c1cccc2ccccc12	-78.1%	-41.7%
O=C1NCN(c2ccccc2)C12CCN(CCCC(c1ccc(F)cc1)c1ccc(F)cc1)CC2	-27.2%	-69.5%
CC(C)NC[C@@H](C(=O)N1CCN(c2ncnc3c2[C@H](C)C[C@H]3O)CC1)c1ccc(Cl)cc1	-53.6%	-35.4%
CN1CCN(CCOc2cc(OC3CCOCC3)c3c(Nc4c(Cl)ccc5c4OCO5)ncnc3c2)CC1	-54.8%	-58.9%
CC(=O)N1CCN(CCOc2ccc(C3CCN(C4=Nn5c(nnc5C(F)(F)F)CC4)CC3)cc2)CC1	-32.3%	-33.7%
O=C(Nc1cc(C(F)(F)F)cc(C(F)(F)F)c1)c1cc(Cl)ccc1O	-94.4%	-90.9%
Cc1noc2c1-c1ccccc1C(c1ccc(Cl)cc1)=N[C@H]2CC(N)=O	-53.9%	-57.7%
CCn1c2ccccc2c2cc(Nc3ccnc(NCCCN4CCOCC4)n3)ccc21	-79.7%	-84.9%
CC(C)=CCC/C(C)=C/CC/C(C)=C/CSc1ccccc1C(N)=O	-26.6%	-6.13%
CCN(CC)CCNc1ccc(CO)c2sc3ccccc3c(=O)c12	-23.1%	-27.7%
CC(C=CC(=O)NO)=CC(C)C(=O)c1ccc(N(C)C)cc1 (stereo not drawn)	-95.2%	-94.9%
CCOc1ccccc1OC(c1ccccc1)C1CNCCO1 (stereo not drawn)	-30.5%	-58.7%
C=C[C@@](C)(/C=C/c1ccc(O)cc1)CCC=C(C)C	-39.5%	-49.8%
CN(c1ccccc1CNc1nc(Nc2ccc3c(c2)CC(=O)N3)ncc1C(F)(F)F)S(C)(=O)=O	-45.3%	-57.8%
O=C(NNc1nc2cc(F)ccc2n2cccc12)c1cnccn1	-82.8%	-88.3%
COc1cc(Nc2c(C#N)cnc3cc(OCCCN4CCN(C)CC4)c(OC)cc23)c(Cl)cc1Cl	-96.5%	-97.9%
C#CCC(Cc1cnc2nc(N)nc(N)c2n1)c1ccc(C(=O)N[C@@H](CCC(=O)O)C(=O)O)cc1 (stereo partly drawn)	-68.9%	-61.7%
COc1cccc2c1C(=O)c1c(O)c3c(c(O)c1C2=O)C[C@@](O)(C(=O)CO)C[C@@H]3O[C@H]1C[C@H](N)[C@@H](O)[C@H](C)O1	-93.5%	-76.5%
O=C(NC1CCN(CCCCC2(C(=O)NCC(F)(F)F)c3ccccc3-c3ccccc32)CC1)c1ccccc1-c1ccc(C(F)(F)F)cc1	-95.7%	-92.3%

SMILES	cell viability activity [1]	cell viability activity [2]
COC(=O)C1=C(C#N)NC(C)=C(C(=O)OC(C)C)C1c1cccc([N+](=O)[O-])c1 (stereo not drawn)	-44.7%	-65.8%
Cc1ccc(C(=O)N(CCCN)[C@@H](c2nc3cc(Cl)ccc3c(=O)n2Cc2ccccc2)C(C)C)cc1	-65.1%	-66.5%
O=c1cc(N2CCOCC2)oc2c(-c3cccc4c3sc3ccccc34)cccc12	-57.6%	-57.1%
C[C@H]1[C@@H](O)O[C@@H]2O[C@@]3(C)CC[C@H]4[C@H](C)CC[C@@H]1[C@@]24OO3	-30.9%	-30%
N#Cc1cc2c(OCC(O)CN3CCN(C(c4ccccc4)c4ccccc4)CC3)cccc2[nH]1 (stereo not drawn)	-23.9%	-20.5%
Nc1ncnc2c1c(-c1cnc3[nH]ccc3c1)nn2C1CCCC1	-84.8%	-78.7%
CO[C@@H]1[C@H](N(C)C(=O)c2ccccc2)C[C@H]2O[C@]1(C)n1c3ccccc3c3c4c(c5c6ccccc6n2c5c31)C(=O)NC4	-53.8%	-61.4%
Nc1ncn([C@@H]2O[C@H](CO)[C@@H](O)[C@H]2O)c(=O)n1	-24.4%	-7.11%
CCS(=O)(=O)c1cccc(-c2cc(C(=O)NC3CCN(C)CC3)c(C)c3[nH]c4ncc(C)cc4c23)c1	-90.1%	-85.9%
NC(=O)N1CCC(CC(=O)N2CCC([C@H]3c4ncc(Br)cc4CCc4cc(Cl)cc(Br)c43)CC2)CC1	-51%	-56.6%
CN1CCC(NC(=O)c2cc(-c3c(O)cc(O)cc3Oc3ccc([N+](=O)[O-])cc3)on2)CC1	-26.7%	-21.1%
Cc1cccc(/C=N/Nc2cc(N3CCOCC3)n3nc(-c4ccncc4)cc3n2)c1	-56.4%	-51.8%
N#Cc1ccncn1	-26.7%	-18.3%
c1ccc2c(CCNc3ccc(Nc4ccncc4)cc3)c[nH]c2c1	-93.4%	-90.3%
Cn1c(=O)n(-c2ccc(C(C)(C)C#N)cc2)c2c3cc(-c4cnc5ccccc5c4)ccc3ncc21	-56.8%	-44.1%
Cn1cc(C2=C(c3cn(CCCSC(=N)N)c4ccccc34)C(=O)NC2=O)c2ccccc21	-81.3%	-73.6%
COc1cc(N2CCC(N3CCN(C)CC3)CC2)ccc1Nc1ncc(Cl)c(Nc2ccccc2S(=O)(=O)C(C)C)n1	-53.9%	-66.5%
CCN1CCN(c2ccc(C(C)(C)NC(=O)c3cc4[nH]c5ccccc5c(=O)c4cc3F)cn2)CC1	-45.9%	-42.7%
COc1ccc(C[C@H](NC(=O)[C@H](C)NC(=O)CN2CCOCC2)C(=O)N[C@@H](Cc2ccccc2)C(=O)[C@@]2(C)CO2)cc1	-95.4%	-94.4%
Cc1cc(N2CCOCC2)cc2[nH]c(-c3c(NC[C@@H](O)c4cccc(Cl)c4)cc[nH]c3=O)nc12	-55%	-50.5%
COc1cc([C@@H]2c3cc4c(cc3[C@@H](O[C@@H]3O[C@@H]5CO[C@@H](c6cccs6)O[C@H]5[C@H](O)[C@H]3O)[C@H]3COC(=O)[C@H]23)OCO4)cc(OC)c1O	-84.4% and -59.9%	-90.9% and -80.9%
O=C(NOCC(O)CO)c1cc(Br)c(F)c(F)c1Nc1ccc(I)cc1F (stereo not drawn)	-75.8%	-79.7%
CN(C)CCOc1ccc(/C(=C(/CCCl)c2ccccc2)c2ccccc2)cc1	-85.2%	-82.8%
CC(C)(C)c1cc(/C=C(\C#N)C(N)=S)cc(C(C)(C)C)c1O	-85.1%	-77%
Clc1ccccc1CNCC1CCC(CNCc2ccccc2Cl)CC1 (stereo not drawn)	-26.3%	-19.9%
